Experimental data: PubChem BioAssay AID777 (Sanford-Burnham Center for Chemical Genomics, 2007)
In all, about 96,000 compounds went through this assay and about 19,000 (20%) were called active. Only a sample is shown. A number with no mark means an inactive call.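 Rule for the calls: active = blocking of liver enzyme CYP2C9 beyond about 50% at 5 µM (limit read from the data); inactive = the rest.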

Each molecule was assayed against Cytochrome P450 2C9 (Homo sapiens) (UniProt P11712) (assay: blockers of cytochrome P450 2C9 activity – biochemical, luminescence, ADME assay, primary screen (AID 777)). Details: CYP2C9 Supersomes, luciferin-H conversion, at 5 µM, hits give high values.
Chain of Cytochrome P450 2C9 (Homo sapiens) (P11712 whole entry, looked up): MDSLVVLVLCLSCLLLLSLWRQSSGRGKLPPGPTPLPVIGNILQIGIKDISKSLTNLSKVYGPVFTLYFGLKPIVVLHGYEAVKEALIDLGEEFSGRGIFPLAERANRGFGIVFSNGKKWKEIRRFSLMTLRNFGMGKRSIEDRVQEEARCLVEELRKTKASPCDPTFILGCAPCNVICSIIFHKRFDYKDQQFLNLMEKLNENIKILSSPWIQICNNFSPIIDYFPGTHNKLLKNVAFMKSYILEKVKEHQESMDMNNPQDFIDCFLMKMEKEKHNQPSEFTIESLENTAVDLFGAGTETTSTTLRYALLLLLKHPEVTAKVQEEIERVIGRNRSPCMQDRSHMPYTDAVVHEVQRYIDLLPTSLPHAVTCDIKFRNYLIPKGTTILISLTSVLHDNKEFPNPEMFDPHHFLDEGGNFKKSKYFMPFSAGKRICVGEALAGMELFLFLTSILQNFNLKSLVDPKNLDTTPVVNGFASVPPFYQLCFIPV

Compared with `Cc1ccc(-n2nc3c(c2NC(=O)CCC2CCCCC2)CS(=O)C3)cc1` (configuration not stated), `O=C(NC1CCCCC1)c1ccc(CNc2c(N3CCOCC3)c(=O)c2=O)cc1` is lower in inhibition: 12% for the first, -23.2% for the second.

First: CCOC(=O)c1[nH]c2c(c1C)C(=O)CC(c1ccc(N(C)C)cc1)C2 (configuration not stated)
Second: CCOc1ccc(/C(O)=C2/C(=O)C(=O)N(Cc3cccnc3)C2c2ccc(N(C)C)cc2)c(C)c1 (configuration not stated)
The inhibition of the first is higher: 36.2% for the first, 20.8% for the second.

First: COC(=O)C1C(=O)c2c([nH]c(C(=O)OCCSC)c2C)CC1C (configuration not stated)
Second: COC(=O)C1C(=O)NCC1c1ccc(OC)cc1 (configuration not stated)
The inhibition of the first is higher: 32.8% for the first, -19.7% for the second.

Compared with `O=c1c2ccccc2nc2n1C(CSCc1cccc(C(F)(F)F)c1)CS2` (configuration not stated), `O=C1CCCC2=C1C(c1cccs1)n1nc(SCc3ccccc3)nc1N2` (configuration not stated) is lower in inhibition: 38.6% for the first, -9.5% for the second.

First: CCOC(=O)CSc1nnc(CNC(=O)c2ccco2)n1-c1ccc(F)cc1
Second: Cc1ccc(C(=O)COc2cccc(NC(=O)c3ccco3)c2)cc1
The inhibition of the first is lower: -0.1% for the first, 32.1% for the second.

First: O=C(NCCN1C(=O)C2C3C=CC(C3)C2C1=O)Nc1ccccn1 (configuration not stated)
Second: O=C(O)C1CC=C(Cl)CC1C(=O)NCc1ccccc1 (configuration not stated)
The inhibition of the first is lower: -16.2% for the first, 13.8% for the second.

First: O=S(=O)(c1cccc2nonc12)N1CCN(c2cccc(Cl)c2)CC1
Second: O=[N+]([O-])c1ccc(N2CCN(S(=O)(=O)c3ccc4ccccc4c3)CC2)cc1NCc1ccco1
The inhibition of the first is lower: 12.3% for the first, 27.8% for the second.

Compared with `O=C(NCCN1CCN(Cc2ccccc2)CC1)c1cc2c(=O)[nH]c3ccccc3c2s1`, `CC(=O)Oc1cc2c(C(=O)NCCN3CCOCC3)c(C)oc2c2ccccc12` is lower in inhibition: 31% for the first, 24.6% for the second.

Going from `CCCc1nnc(NC(=O)CN2C(=O)c3ccccc3S2(=O)=O)s1` to `CCc1nnc(NC(=O)CSc2nnc(COc3ccc(C#N)cc3)n2-c2ccccc2)s1`, the inhibition rises from 9.5% to 30.3%.

Going from `C=C(Br)CN1CCN(CC(=C)Br)CC1` to `CCNC(=S)N1CCN(C(=O)c2ccco2)CC1`, the inhibition rises from -1.7% to 1.2%.

Compared with `CCOc1cccc(C(=O)Nc2cnn(Cc3ccccc3)c2)c1`, `O=C(/C=C/Nc1ccccc1)c1cnc(-c2ccccc2)s1` is higher in inhibition: 10.6% for the first, 12.6% for the second.

Going from `CC(C)=CC(=O)Nc1nnc(-c2ccc(F)cc2)s1` to `Cc1ccc(C(=O)Nc2nnc(-c3cccs3)s2)cc1C`, the inhibition falls from 9% to 2%.

Compared with `Cc1occc1C(=O)NNC(=S)NCC(C)C`, `Cc1occc1C(=O)Nc1nnc(C2CCCCC2)s1` is lower in inhibition: 12.4% for the first, 0.6% for the second.

Compared with `COc1ccc(Oc2coc3cc(OC(=O)c4cncc(Br)c4)ccc3c2=O)cc1`, `COc1ccc(-c2noc(COc3ccc(Cl)c(C)c3)n2)cc1` is higher in inhibition: -54.5% for the first, 11.2% for the second.

First: Cc1nnc(SCC(=O)Nc2ncc3c(n2)CC(C)(C)CC3=O)s1
Second: CC1=C(C(N)=O)C(c2sccc2C)n2nnnc2N1 (configuration not stated)
The inhibition of the first is higher: 22.5% for the first, -4.8% for the second.

Going from `N#Cc1ccc(CSc2nnc(-c3ccccn3)n2-c2ccc(Cl)cc2)cc1` to `Cc1cccc(-n2ncc3c(N4CCc5ccccc54)ncnc32)c1`, the inhibition falls from 7.5% to -9.6%.

Compared with `O=P(c1ccc2c(c1)OCCO2)(N1CCOCC1)N1CCOCC1`, `O=C(c1cccc(N2CCCC2=O)c1)N1CCOCC1` is lower in inhibition: 24.8% for the first, 5.6% for the second.

Compared with `O=C(NNC(=O)c1cccnc1)Nc1ccccc1`, `COC(=O)c1ccc(Cc2ccccc2)o1` is lower in inhibition: -10.1% for the first, -29.6% for the second.

Compared with `CC(C)NC(=O)C(=O)N/N=C/c1ccco1`, `CCC(CC)C(=O)Nc1cccc(C(=O)N2CCCC2)c1` is higher in inhibition: -20.6% for the first, 12.7% for the second.

Compared with `COc1ccc(Nc2nc(=O)[nH]nc2C)cc1`, `COC(=O)C1C(=O)NCC1c1ccc(C)cc1` (configuration not stated) is higher in inhibition: 1.9% for the first, 17.3% for the second.

Compared with `CCN(CC)CC(=O)Nc1nn(-c2ccccc2)nc1C(N)=O`, `CCOC(=O)c1c(N)c(C#N)nn1-c1ccccc1C(=O)OC` is higher in inhibition: -20.1% for the first, -2.3% for the second.

Compared with `CC(=O)c1cc2c(cc1NC(=O)CN1CCCCCC1)OCO2`, `COC(=O)c1ccc(C(=O)OC)c(NC(=S)N2CCCCC2)c1` is higher in inhibition: 0.4% for the first, 14% for the second.

First: O=C(O)c1ccc(COc2c(F)c(F)cc(F)c2F)o1
Second: CC1(C)Oc2ccc3ccc(=O)oc3c2/C(=C/NCCO)C1=O
The inhibition of the first is lower: -9.4% for the first, 4.1% for the second.

Going from `O=C(Nc1nn(Cc2ccccc2F)cc1Br)c1cccs1` to `COc1ccccc1NC(=O)C1=C(C)Nc2nnnn2C1c1cccc(Br)c1` (configuration not stated), the inhibition rises from 8% to 41%.

Compared with `OC(COCCC12CC3CC(CC(C3)C1)C2)CN1CCCCC1` (configuration not stated), `Cc1oc(CC(C)C)c(CN2CCCC2)c1C(=O)O` is lower in inhibition: 3.4% for the first, -18.2% for the second.

Compared with `CCN1CCCC1CNC(=O)Cn1cnc2ccc(S(=O)(=O)N3CCC(C)CC3)cc2c1=O` (configuration not stated), `CCOC(=O)C1CCN(C(=O)C2CCN(S(=O)(=O)c3c(C)noc3C)CC2)CC1` is higher in inhibition: 7.3% for the first, 10.2% for the second.

First: COc1ccccc1C(=O)N1CCNC(=O)C1CC(=O)Nc1ccc(Cl)cc1 (configuration not stated)
Second: CCNC(=O)N1CCNC(=O)C1CC(=O)Nc1ccc(C(=O)OCC)cc1 (configuration not stated)
The inhibition of the first is higher: 27.9% for the first, 1.1% for the second.

Compared with `CN(C)S(=O)(=O)c1ccc(Oc2ccc(S(=O)(=O)N(C)C)cc2)cc1`, `CC(C)N(C(=O)COC(=O)c1ccccc1C(=O)N1CCN(c2ccc(F)cc2)CC1)C(C)C` is higher in inhibition: 13.3% for the first, 39.5% for the second.

Going from `Cc1cccc(N=C2NC(=O)CS2)c1C` to `O=c1[nH]c2c(c(=O)n1Cc1ccccc1)CCC2`, the inhibition falls from 21.1% to -27.1%.

Compared with `COc1ccc2[nH]c(C)c(CCN(Cc3cccs3)C(=S)Nc3ccccc3OC)c2c1`, `COc1ccc(C2C(C(=O)Nc3ccccc3OC)=C(C)Nc3nnnn32)c(OC)c1` (configuration not stated) is lower in inhibition: 43.2% for the first, 31.8% for the second.

First: CN(C)c1ccc(CNC2C3CC4CC(C3)CC2C4)cc1 (configuration not stated)
Second: Cc1noc(/C=C/N(C)C)c1S(=O)(=O)N1CCCC(C(=O)NCc2ccco2)C1 (configuration not stated)
The inhibition of the first is lower: 4.8% for the first, 48.9% for the second.

Going from `COC(=O)c1ccc(/C=N\n2c(C)nnc2C)cc1` to `CO/N=C/c1ccc(N2CCN(C(=O)c3cccc(Cl)c3)CC2)c([N+](=O)[O-])c1`, the inhibition rises from -3.4% to 14.4%.

First: CCCCN1C(=O)/C(=C2/C=CC=CN2C)SC1=S
Second: CC(c1ccccn1)N(CCN(C)C)C(=S)Nc1ccccc1F (configuration not stated)
The inhibition of the first is lower: -5% for the first, -1.3% for the second.

Going from `Cc1cc(C)nc(N2CCN(c3ncnc4c3oc3ccccc34)CC2)n1` to `O=C(c1ccccc1)c1cccn1CC(=O)N1CCN(c2ccc(F)cc2)CC1`, the inhibition falls from -20.3% to -62.9%.

Compared with `CCN(CC)C(=O)CSc1nnc(C2CCCCC2)o1`, `O=C1c2ccncc2C(=O)N1C1CCCCC1` is higher in inhibition: 5.7% for the first, 12.5% for the second.

Going from `COCc1cc(C)nc(Nc2cc(C)ccc2C)c1C#N` to `CCc1cc(Br)ccc1NC(=O)C1CCCO1` (configuration not stated), the inhibition falls from 15.6% to -2.1%.

Compared with `O=C(O)C1CC=CCC1C(=O)Nc1ccccc1C(=O)N1CCN(c2ccccc2)CC1` (configuration not stated), `O=C(Nc1ccc2c(c1)CCC2)c1cccc(S(=O)(=O)N2CCN(c3ccc(F)cc3)CC2)c1` is higher in inhibition: 6% for the first, 39.9% for the second.

`CNC(=O)Nc1cc(C(C)(C)C)no1` and `CC(C)CC(=O)N=C1SC2CS(=O)(=O)CC2N1CCc1ccccc1` (configuration not stated) are the same in inhibition: 7.8% for the first, 7.8% for the second.

Going from `CN(C(=O)CC(NC(=O)c1ccccc1)(c1ccccc1)c1ccccc1)c1ccccc1` to `CCc1ccc(-c2nnn(Cc3nn[nH]n3)n2)cc1`, the inhibition rises from 21.9% to 23.5%.

`CCCOC(=O)c1[nH]c2c(c1C)C(=O)CC(c1cccs1)C2` (configuration not stated) was tested, and the inhibition was 72.3% (active).
In the case of `CCCOC(=O)c1[nH]c2c(c1C)C(=O)CC(c1cc(OC)c(OC)c(OC)c1)C2` (configuration not stated), the inhibition is reported as 66.2% (active).
With `CC12CCC(C(=O)N3CCN(c4ncccn4)CC3)(c3nc4ccccc4nc31)C2(C)C` (configuration not stated) the inhibition was 51.5% (active).
For `Cc1ccc(C(=O)Nc2nnc(-c3ccncc3)s2)o1`, the inhibition was 93.1% (active).
In the case of `Cc1occc1C(=O)Nc1cccc(Cn2cccn2)c1`, the inhibition is reported as 51.4% (active).
`Cc1occc1C(=O)Nc1nnc(-c2ccncc2)s1` was tested, and the inhibition was 90.1% (active).
For `O=C(Nc1ccn(Cc2ccccc2F)n1)c1ccc(COc2ccc(Cl)cc2Cl)o1`, the inhibition was 92.6% (active).
In the case of `COC(=O)C1=C(Nc2ccc(OC)cc2)C=C(C)C(C(=O)OC)C1c1ccc(C)cc1` (configuration not stated), the inhibition is reported as 51.9% (active).
For `Nc1ccccc1SCc1cc([N+](=O)[O-])cc2c1OCOC2`, the inhibition was 53.9% (active).
In the case of `COC(=O)c1ccc(CN(c2ccccc2OC)S(=O)(=O)c2cccs2)o1`, the inhibition is reported as 94.6% (active).
With `COC(=O)c1ccc(C2C3=C(Nc4nnnn42)c2ccccc2OC3)cc1` (configuration not stated) the inhibition was 92.8% (active).
For `Cc1noc(/C=C/c2ccco2)c1S(=O)(=O)N1CCC(C(=O)N2CCc3ccccc32)CC1`, the inhibition was 76.9% (active).
With `Cc1ccc2c(c1)c1ncnc(N3CCc4ccccc4C3)c1n2C` the inhibition was 73% (active).
With `Oc1ccc(-c2onc3ccc(Cl)cc23)cc1` the inhibition was 90.2% (active).
`CCCCCOC(=O)C1=C(C)Nc2nnnn2C1c1ccc(OC)c(OC)c1OC` (configuration not stated) was tested, and the inhibition was 56.5% (active).
For `O=C(c1cccc(F)c1)N1CCN(c2ccc([N+](=O)[O-])c(N3CCCCC3)c2)CC1`, the inhibition was 80.7% (active).
With `O=C(c1cccc(C(=O)N2CCN(c3ccc(F)cc3)CC2)c1)N1CCN(c2ccc(F)cc2)CC1` the inhibition was 84.6% (active).
With `O=C(c1ccccc1)N1CCN(c2ccc([N+](=O)[O-])c(NCc3ccco3)c2)CC1` the inhibition was 87.1% (active).
In the case of `O=C(c1ccccc1Oc1ccccc1)N1CCN(c2ccc(F)cc2)CC1`, the inhibition is reported as 77% (active).
